Rab9 promoter act = qHTS Assay for Rab9 Promoter Activators. Potency, µM (highest dose often 9.22 µM), most hits filed as activators. AID 485297, 2010. actives 2.8% (n = 320,000). Huh7 Rab9 promoter-luciferase reporter, luminescence, 24 h; note: nearly all actives have a fitted effect of over 60% in size
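Luciferase signal after 10 min detection reagent at ambient indicates Rab9 promoter upregulation; stably transfected Huh7 cells were treated 24 h with compound in DMSO at 37 °C, 5% CO2.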
NPC1 promoter act = qHTS Assay for NPC1 Promoter Activators | Huh7 NPC1 promoter luciferase reporter, 24 h | Potency, µM (series often up to 9.22 µM), hits mostly activators | actives 2.4% (n = 320,000); note: nearly all actives have a fitted effect of over 60% in size
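Luminescence from an NPC1 promoter-driven luciferase reporter in stably transfected Huh7 cells was measured after 24 h compound treatment at 37 °C, followed by 10 min ambient incubation with luciferase detection reagent.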
FLuc counter = qHTS profiling assay for firefly luciferase inhibitor/activator using purifed enzyme and Km concentrations of substrates (counterscreen for miR-21 project); Luciferin 4-monooxygenase (Photinus pyralis), P08659; purified FLuc, Km substrates, luminescence inhibition; Potency, µM (doses to about 57.5 µM), usual class: inhibitors; actives 6.9% (n = 360,000); AID 588342, 2011; note: nearly all actives have a fitted effect of over 55% in size
Target sequence (P08659 whole entry, looked up): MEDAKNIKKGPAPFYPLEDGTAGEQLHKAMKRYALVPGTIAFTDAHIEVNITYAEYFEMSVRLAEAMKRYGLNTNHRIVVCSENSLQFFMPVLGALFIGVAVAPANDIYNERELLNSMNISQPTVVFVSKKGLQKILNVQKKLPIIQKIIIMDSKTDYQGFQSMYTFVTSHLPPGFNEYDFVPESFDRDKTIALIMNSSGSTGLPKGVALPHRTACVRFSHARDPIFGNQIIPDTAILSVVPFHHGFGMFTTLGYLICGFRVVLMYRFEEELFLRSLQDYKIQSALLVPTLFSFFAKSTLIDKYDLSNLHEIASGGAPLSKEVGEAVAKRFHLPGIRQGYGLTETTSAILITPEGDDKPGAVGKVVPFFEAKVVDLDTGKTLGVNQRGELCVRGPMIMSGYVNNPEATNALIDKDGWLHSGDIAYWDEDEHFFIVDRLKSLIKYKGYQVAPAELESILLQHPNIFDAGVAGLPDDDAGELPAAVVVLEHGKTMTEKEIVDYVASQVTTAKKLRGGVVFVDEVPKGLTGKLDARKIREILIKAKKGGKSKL
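Purified P. pyralis luciferase (10nM final) with 10uM D-luciferin and 10uM ATP (Km levels) in 50mM Tris acetate pH 7.5, 10mM Mg acetate, 0.01% Tween-20, 0.05% BSA; qHTS 6-point titration, ~60 µM downward; luminescence read.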
ELG1 genotox = qHTS screen for small molecules that induce genotoxicity in human embryonic kidney (HEK293T) cells expressing luciferase-tagged ELG1; Potency, µM (top dose mostly 46 µM), most hits filed as activators; actives 1.3% (n = 330,000); HEK293T ELG1-luciferase reporter, luminescence, 16 h; note: nearly all actives have a fitted effect of over 60% in size
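HEK293T cells expressing luciferase-tagged ELG1 were exposed to compound or DMSO vehicle for 16 hr at 37 °C and 5% CO2. Luciferase activity was then measured with ONE-Glo after 30 min at room temperature.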
KinaseGlo FLuc = Counterscreen for Luciferase (Kinase-Glo TM) Inhibition | AID 1379, 2008 | Kinase-Glo luciferase, ATP luminescence, 8 min | actives 0.28% (n = 200,000) | Luciferin 4-monooxygenase (Photuris pensylvanica), Q27757 | Potency, µM (doses to about 38.3 µM), most hits filed as inhibitors; note: nearly all actives have a fitted effect of over 60% in size
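Compound is pinned into ATP-containing buffer (10 uM ATP, imidazole pH 7.2, 7 mM MgCl2). Kinase-Glo luciferase reagent is then added. Light output is recorded following an 8-min room-temperature incubation.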
SMN2 splice up = qHTS Assay for Enhancers of SMN2 Splice Variant Expression; HEK293 SMN2-luciferase splicing reporter, luminescence, 30-36 h; Potency, µM (doses to about 46.1 µM), hits mostly activators; actives 2.8% (n = 210,000); AID 1458, 2008; note: nearly all actives have a fitted effect of over 55% in size
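HEK293 cells carry an SMN2 minigene-luciferase reporter in which exon 7 inclusion puts luciferase in frame. Cells were seeded at 2000 cells/well, attached for 10-12 hours, then exposed to compounds for 30-36 hours at 37C before ONE-Glo luminescence.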
A number is an active result; n = inactive; u = inconclusive; x = no result shown; ! = not active in a repeat; [ ] = remark or other dose. Rows were chosen to be rich in hits. Some 7.5% of all compounds tested hit in one or more screens of this group. Calls come from the whole dose curve; as a rule, active = well fitted curve in the direction sought with a large enough effect; inconclusive = small, poorly fitted or top-dose-only effect, or another doubt; inactive = no such curve, though single readings can be large; an effect the other way counts as inactive or inconclusive.

SMILES	Rab9 promoter act	NPC1 promoter act	FLuc counter	ELG1 genotox	KinaseGlo FLuc	SMN2 splice up
CC(=O)N1CCc2cc(Br)cc(S(=O)(=O)N3CCC(C(=O)Nc4ccc(C(C)C)cc4)CC3)c21	x	x	n	x	x	n
CCn1c(CN2CCC(C)CC2)nc2cc(NC(=O)COc3ccc([N+](=O)[O-])cc3)ccc21	x	x	n	x	x	x
CC(=O)Nc1ccc(N=Nc2ccc(O)cc2)cc1	3.5µM	u	11µM	u	n	n[1.84 µM]
Cc1cccc(NC(=S)NNC(=O)c2sccc2C)c1	u	n	15.1µM	u	n	n
Cc1ccc2c(CNCc3ccco3)cc(=O)oc2c1	u	u	24µM	u	n	13µM
Cc1cccc(C(=O)NC2CCCCCCC2)c1	4.5µM	4µM	12µM	u	x	x
O=C(N/N=C/c1cccnc1)c1cc(-c2ccccc2)nc2ccccc12	n	n	10.7µM	n	x	x
Cc1cc(C)c(/C=C/c2onc(C)c2S(=O)(=O)N2CCC(C(=O)N(C)Cc3ccccc3)CC2)c(C)c1	x	x	n	x	x	x
O=c1cc(-c2cccs2)oc2ccc(Cl)cc12	3.2µM	3.2µM	4.8µM	u	x	x
Cc1[nH][nH]c(=O)c1N=Nc1ccccc1Cl	n	n	15µM	n	x	x
Cc1ccc(C)c(N2C(=N)S/C(=C\c3ccc(-c4ccccc4C(=O)O)o3)C2=O)c1	n	n	u	n	n	n
C[N+](C)(N)Cc1nc(-c2ccc(Cl)cc2)no1	x	x	x	x	n[7.66 µM]	n[9.22 µM]
COc1ccc2cc(-c3ccccc3)c(=O)oc2c1	0.71µM	1.3µM	2.4µM	2.6µM	x	x
N#Cc1c(N2CCCC2)nsc1-c1ccccc1	u	u	15µM	u	x	x
COCCCNC(=O)c1ccc2nc(Cc3ccc(OC)cc3)oc2c1	2.24µM	3.98µM	16.9µM!	20.6µM	x	x
CCN(CC)c1ccc2nc3ccccc3[n+](CC)c2c1	n	n	15.1µM	n	x	x
Cc1cc(C(=O)COC(=O)C(C)NC(N)=O)c(C)n1Cc1ccco1 (stereo unspecified)	n	n	13µM	n	n	n
Cc1csc(NC(=O)CSc2nnc(NC(=O)NC(C)(C)C)s2)n1	n	n	6µM	n	x	x
Cc1ccc(S(=O)(=O)N(CC(=O)Nc2cccnc2)c2cc(Cl)ccc2C)cc1	x	x	n	x	x	n
N#Cc1cnn(-c2nc3sc4c(c3c(=O)[nH]2)CCCC4)c1N	n	n	6.01µM	n	n	n
O=C(NCCCN1CCOCC1)C(c1ccccc1)c1ccccc1	n	n	n	n	x	x
Cc1ccc(-n2nc(-c3ccccc3)cc2Nc2ccccc2N)cc1	n	n	u	n	n	n
O=C1c2[nH]nc(-c3ccccc3O)c2C(c2cccc(OCc3ccccc3)c2)N1CCCO (stereo unspecified)	x	x	n	x	x	n
O=C1C2C3C=CC(C4CC34)C2C(=O)N1/N=C/c1cccs1 (stereo unspecified)	n	n	16.9µM	n	n	n
COc1ccc(C(=O)NCC(c2ccc3c(c2)OCO3)N2CCOCC2)cc1OC (stereo unspecified)	x	x	n	x	x	x
SMILES	Rab9 promoter act	NPC1 promoter act	FLuc counter	ELG1 genotox	KinaseGlo FLuc	SMN2 splice up
CC(=S)/C=C1\Sc2ccccc2N1C	n	n	n	n	n	n
CCSc1ccc(-c2cccc([N+](=O)[O-])c2)nn1	3.2µM	u	u	u	n	u
CN(CC1CCCN(CCc2ccccc2F)C1)C(=O)c1ccoc1 (stereo unspecified)	n	n	n	n	x	x
COC(=O)Cc1ccc(NC(=S)NCCO)cc1	n	n	n	n	x	x
CN(C)c1ccc(NC(=O)c2ccc(COc3cccc(Cl)c3)o2)cc1	n	n	9.5µM	u	n	n
COc1ccc(-c2csc(N(C)C(=O)c3cccs3)n2)cc1	2.5µM	u	6µM	n	n	x
CC(=O)Nc1ccc(N2C(=O)CSC2c2ccccc2[N+](=O)[O-])cc1 (stereo unspecified)	n	n	n	n	n	n
CC(C)CSc1nnc2c3ccccc3n(C)c2n1	n	n	11µM	u	x	x
CCCCOC(=O)NC(NCC(O)c1ccccc1)(C(F)(F)F)C(F)(F)F (stereo unspecified)	n	n	n	n	n	n
Cc1nn(C(=O)c2ccc3c(c2)OCO3)c(N)c1-c1ccccc1	n	n	0.477µM	u	n	n
C/C(=N\OC(=O)c1ccc(Br)cc1)c1ccccn1	n	n	0.536µM	n	u	n
COc1ccc(NC(=O)c2ccccc2NS(=O)(=O)c2ccc(C)cc2)c([N+](=O)[O-])c1	n	n	n	n	n	n
Cc1ccnc(NC(=O)c2cccc(S(=O)(=O)N3CCCC3)c2)c1	n	n	n	n	x	x
CC(C)(C)C(=O)COc1ccccc1[N+](=O)[O-]	n	n	n	n	n	n
CC(Cc1cnccn1)NC(=O)c1cc(COc2ccc(F)cc2F)on1 (stereo unspecified)	n	n	n	n	x	x
COC(=O)C1=C(O)/C(=C\c2ccc(OCC(=O)Nc3ccccc3)cc2)N=C1C	n	n	23.9µM	n	x	x
Cc1ccc(-c2nc(-c3cc4cccc(OCc5cccc(C)c5)c4oc3=O)no2)cc1	x	x	n	x	x	n
CC(C)C(=O)N1CCN(c2ccc(NC(=O)c3ccc4c(c3)OCCO4)cc2Cl)CC1	n	n	4.3µM	n	n	n
CCOC(=O)c1cn(CC)c2c(ccc3ccccc32)c1=O	n	n	23.9µM	n	x	x
CCOC(=O)c1c(C)c(-c2ccccc2)n(CC(=O)Nc2cc(C)ccc2OC)c1C	x	x	n	x	x	n
O=C(CC(=O)Nc1ccccc1F)Nc1ccccc1F	n	n	n	n	x	x
CC(=O)Nc1ccc(NC(=O)CSc2nnc(-c3ccc4c(c3)OCO4)o2)cc1	x	x	x	n	x	x
COc1n[nH]c(C(=O)Nc2nc3ccccc3s2)c1[N+](=O)[O-]	u	u	15.1µM	16.4µM	n	11.2µM
Cc1ccccc1/C=c1\s/c(=C\C(=O)C(C)(C)C)[nH]c1=O	n	n	16.9µM	n	n	n
O=C(Nc1cccs1)Nc1cc(C(F)(F)F)ccc1Cl	x	x	u	x	x	n
SMILES	Rab9 promoter act	NPC1 promoter act	FLuc counter	ELG1 genotox	KinaseGlo FLuc	SMN2 splice up
COC(=O)c1cccc(C(=O)Nc2ccc(C)cc2)n1	u	3.5µM	12µM	n	n	n
COc1ccc(NC(=O)CSc2nc(O)c(C/C=C/c3ccccc3)c(=O)[nH]2)cc1	x	x	5.36µM	x	x	n
CCc1ccc(C(=O)c2cn(CC(=O)Nc3ccc4c(c3)OCCO4)c3ccc(C)cc3c2=O)cc1	x	x	n	x	x	n
Cc1cc(C)c2c(=O)c3c(oc2c1)C(=O)N(Cc1ccc(F)cc1)C3c1cccc(O)c1 (stereo unspecified)	x	x	n	x	x	n
COc1ccccc1Nc1ncc(-c2cccs2)s1	2.8µM	u	2.7µM	u	n	22µM
Cn1nc(C(C)(C)C)cc1C(=O)NN1CCOCC1	n	n	n	n	x	x
CN(C)CCNC(=O)c1ccc(Cc2nc3ccccc3[nH]2)cc1	x	x	x	x	n	x
Cn1cc(/C=C(\C#N)C(=O)Nc2ccccc2O)c2ccccc21	u	n	u	n	x	x
